# This excerpt belongs to a sample that is enriched for hits.
# BLM helicase inh – inhibitors of human Bloom syndrome helicase BLM. P54132. recombinant BLM DNA unwinding, fluorescence dequenching. Potency, µM (top dose mostly 56.1 µM), without a hit: top-dose activity change, negative = inhibition, usual class: inhibitors. 350,000 compounds, 0.2% hits;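 further: plate controls were vehicle for no effect and no enzyme for full effect; nearly all actives have a fitted effect of over 35% in size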
# KDM4E inh – JMJD2E (human) inhibition | B2RXH2 | JMJD2E catalytic domain, FDH-coupled NADH fluorescence (FDH is formaldehyde dehydrogenase) | Potency, µM (doses to about 57.1 µM), inactives show at the top dose activity change, negative = inhibition, most hits filed as inhibitors | 230,000 compounds, 1.6% hits; active means well fitted inhibition curve with a large enough effect, not every such curve was filed as active; inconclusive means small, poorly fitted or top-dose-only effect, or another doubt; inactive means no such curve, though single readings can be large or run the other way;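 further: 0% = wells with enzyme and -100% = buffer wells without enzyme; nearly all actives have a fitted effect of over 50% in size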
# RECQ1 helicase – inhibitors of human RECQ1 DNA helicase | RECQ1 DNA unwinding, red fluorescence kinetic read | Potency, µM (top dose mostly 57.3 µM), for inactives: top-dose activity, negative = inhibition, usual class: inhibitors | 240,000 compounds, 0.54% hits;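 further: plate controls were vehicle for no effect and no enzyme for full effect; nearly all actives have a fitted effect of over 30% in size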
#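 50 nM RECQ1T1 preincubated 15 min with compound in Tris pH 8.0 buffer with MgCl2, DTT, Tween-20 and 2.5 ug/ml poly(dI-dC); started with 200 nM TAMRA/BHQ-2 forked duplex and 2 mM ATP. Unwinding read as fluorescence (525/598 nm), two reads 2 h apart.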
# APEX1 inh – blocks human APE1 abasic DNA cleavage; P27695; recombinant APE1, TAMRA/BHQ-2 abasic DNA cleavage fluorescence; Potency, µM (top dose mostly 65.8 µM), for the others: top-dose activity change, negative = inhibition, hits mostly inhibitors; 350,000 compounds, 0.35% hits;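 further: plate controls were vehicle for no effect and reference inhibitor for full effect; nearly all actives have a fitted effect of over 55% in size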
#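 APE1 at 0.75 nM final was preincubated with compound 15 min at room temperature, then 50 nM double-stranded THF abasic-site substrate (5'-TAMRA/3'-BHQ-2) was added. Fluorescence (ex 525/em 598 nm) was read kinetically; third-minus-first read gave activity.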
# GCN5L2 inh – blocks human GCN5L2 histone acetyltransferase | Q92830 | GCN5L2 HAT assay, ThioGlo1 CoA-SH fluorescence | Potency, µM (series often up to 58.9 µM), without a hit: at the highest dose activity change, negative = inhibition, usual class: inhibitors | 390,000 compounds, 0.21% hits | AID 504327
#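 Titration-based screen in which CoA formation is detected via maleimide probe ThioGlo1 (50uM) turning fluorescent on thiol reaction; substrates H3(1-25) 75uM and acetyl-CoA 70uM, GCN5L2 20nM, 20 min incubation at room temperature.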
# TDP1 block – inhibitors of human tyrosyl-DNA phosphodiesterase TDP1; recombinant TDP1, AlphaScreen DNA substrate cleavage; Potency, µM (titrated, usually from 130 µM), for the others: at the highest dose activity change, negative = inhibition, actives largely listed as inhibitors; 350,000 compounds, 0.28% hits; AID 485290; further: nearly all actives have a fitted effect of over 40% in size
# Target sequence (Q9NUW8 whole entry, looked up): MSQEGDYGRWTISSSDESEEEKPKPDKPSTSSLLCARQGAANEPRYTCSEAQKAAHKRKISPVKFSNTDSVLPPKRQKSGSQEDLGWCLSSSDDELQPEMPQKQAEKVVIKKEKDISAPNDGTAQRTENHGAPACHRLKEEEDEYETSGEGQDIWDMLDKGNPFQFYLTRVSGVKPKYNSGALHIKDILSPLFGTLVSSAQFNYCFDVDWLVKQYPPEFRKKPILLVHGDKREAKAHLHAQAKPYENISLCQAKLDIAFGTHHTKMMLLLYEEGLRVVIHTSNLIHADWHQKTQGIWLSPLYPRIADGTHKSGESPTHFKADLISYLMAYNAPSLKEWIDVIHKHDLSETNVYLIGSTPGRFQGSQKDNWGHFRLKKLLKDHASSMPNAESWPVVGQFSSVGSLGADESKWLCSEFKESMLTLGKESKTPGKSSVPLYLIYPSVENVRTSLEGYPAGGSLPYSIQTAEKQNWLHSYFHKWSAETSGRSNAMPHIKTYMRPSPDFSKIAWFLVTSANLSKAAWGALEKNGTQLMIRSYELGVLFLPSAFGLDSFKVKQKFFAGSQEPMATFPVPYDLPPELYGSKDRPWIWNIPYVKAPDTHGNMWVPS
#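 Compounds were preincubated with Tdp1 (1 nM final) for 15 min at room temperature before substrate (15 nM final) started a 5 min reaction; beads (10 ug/ml final) were then added for 10 min before AlphaScreen detection.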
# * marks the source's active call; other numbers are inactive results; i = inactive; ? = inconclusive; . = not tested or not shown; [ ] = remark or other dose. Unless noted, the call rests on the fitted dose curve; in most records, active means well fitted curve in the direction sought with a large enough effect; inconclusive means small, poorly fitted or top-dose-only effect, or another doubt; inactive means no such curve, though single readings can be large; an effect the other way counts as inactive or inconclusive. Unless noted, on the % scale 0 is the no-effect control and ±100 the full control effect; potency means the concentration at half of the fitted maximal effect.
SMILES,BLM helicase inh,KDM4E inh,RECQ1 helicase,APEX1 inh,GCN5L2 inh,TDP1 block
COc1ccc(-n2c(=O)c3ccc(C(=O)NCc4ccc(C)cc4)cc3n(CC(=O)Nc3cccc(F)c3)c2=O)cc1,0%,.,.,.,-2%,0%
CC(=O)Nc1cc(OC(C)=O)c2nonc2c1OC(C)=O,1.6µM*,-29%,5µM*,?,-2%,-3%
COc1ccc(N(C)S(=O)(=O)c2ccc3c(c2)CCN3C(=O)CCC(=O)O)cc1,0%,.,.,.,-2%,5%
CCn1c2ccccc2c2cc(CN3CCN(Cc4cc(OC)c(O)c(OC)c4)CC3)ccc21,-11%,.,.,.,4%,0%[12.3 µM]
Oc1ccc(/C=N/N(Cc2ccccc2)c2ccccc2)c(O)c1O,-27%,20µM*,-26%,?,?,10%
Cc1cc2c(s1)c1c(n2C)C(=O)N(Cc2ccccc2F)C1,.,.,.,-21%,-8%,.
CC(C)C1=CC2=CC[C@@H]3[C@@](C)(C(=O)O)CCC[C@]3(C)C2CC1 (stereo partly specified),3%,35µM*,i,-7%,.,6%[56.1 µM]
O=C(CSc1nc2ccccc2o1)N/N=C/c1ccc(O)c(O)c1,-21%,11µM*,-12%,?,-14%,.
COc1cccc(/C=N/NC(=O)c2cc3c(OC)cccc3[nH]2)c1O,-8%,25µM*,i,-1%,-6%,0%
COc1ccc(C(=O)c2ccccc2)c(O)c1O,-2%,22µM*,i,-4%,-4%,-5%
CN[C@@H]1[C@@H](O[C@H]2O[C@H](CO)[C@@H](N)[C@H](O)[C@H]2O)O[C@H]2C[C@@H](N)[C@@H](O[C@H]3[C@H](O)[C@@H](O)[C@H](N)C[C@@H]3N)O[C@@H]2[C@@H]1O,.,.,.,2%[21 µM],.,.
O=C(CNC(=O)c1ccccc1)NCC(=O)OCC(=O)c1ccc2ccccc2c1,.,.,.,.,.,0%
Cn1c2ccccc2c2cc(/C=N/NC(=O)c3cc(O)cc(O)c3)ccc21,-22%,.,.,13µM*,-17%,.
CSc1nc(SCCO)c2sc3nc(-c4ccco4)c4c(c3c2n1)CC(C)(C)OC4,13µM*,?,13µM*,?,13µM*,.
COc1ccc2c(=O)c3c(=O)n(Cc4ccco4)c(-c4ccco4)nc3oc2c1,-26%,?,2%,?,-6%,45µM*
Cc1cc([N+](=O)[O-])nn1CC(=O)N/N=C/c1ccccc1O,0%,7.9µM*,-2%,-4%,4%,10%
CC1=C(C(=O)Nc2ccc(Cl)cc2)C(C(C)C)n2nc(SCc3ccc(Cl)cc3)nc2N1 (stereo unspecified),-1%,.,.,.,-7%,5%
Cc1ccccc1OCC(=O)N(Cc1ccc(N(C)C)cc1)CC1CCCO1 (stereo unspecified),-4%,.,.,.,-4%,9%
COc1cc2c(cc1OC)C1O[C@](c3ccsc3)(C2)Oc2c1c(=O)oc1ccc(F)cc21,-5%[12.4 µM],.,.,-21%[12.4 µM],5%[12.7 µM],.
CCNc1nc(NCC)nc(-n2cc(C(=O)c3cc(Cl)ccc3O)cn2)n1,.,.,.,.,.,1%
COc1ccc(CCNC(=O)c2c[nH]n3c(=O)c(Cc4ccccc4Cl)c(C)nc23)cc1OC,-4%,.,.,.,28µM*,16%
O=C(/C=C/c1ccc(O)cc1)c1ccc(NC2=C(N3CCCCC3)C(=O)c3ccccc3C2=O)cc1,1%,18µM*,?,-7%,-9%,11%
COc1ccc2c(c1)CC/C(=C\Nc1ccc3c(c1)OCO3)C2=O,-14%,?,-7%,0%,-13%,9%
CCNC(=O)C(=O)N/N=C/c1cc([N+](=O)[O-])ccc1O,0%,25µM*,-1%,6%,-13%,9%
CC(C)(O/N=C(\C(=O)N[C@@H]1C(=O)N2C(C(=O)[O-])=C(C[n+]3ccccc3)CS[C@H]12)c1csc(N)n1)C(=O)O,.,.,.,-14%[21 µM],.,.
SMILES,BLM helicase inh,KDM4E inh,RECQ1 helicase,APEX1 inh,GCN5L2 inh,TDP1 block
Cc1nc(C/C(=N\Nc2ccccc2)c2ccc(O)cc2O)cs1,-7%,14µM*,-2%,-4%,-17%,10%
O=C(O)c1cccc(NC(=O)c2ccc3c(c2)C(=O)N(Cc2ccco2)C3=O)c1,-3%,5%,-20%,7%,-10%,50µM*
Cc1ccc(CSC2=Nc3ccccc3C3=NC(CCC(=O)NCc4ccco4)C(=O)N23)cc1 (stereo unspecified),-8%,?,-13%,-3%,-2%,6%
O=C(Nc1ccc2nc(SCC(=O)N3CCOCC3)sc2c1)c1ccccc1Cl,0%,.,.,.,-7%,2%
CC(C)c1ccc2c(c1)NC(c1ccc(F)cc1)=NC(c1cccs1)=N2,-12%,.,.,.,-13%,12%
O=c1cc(-c2cccc(-c3ccc(C(F)(F)F)cc3)c2)c2cc3c(cc2o1)OCO3,-8%[75.6 µM],.,-8%[81.1 µM],0%,-4%,-3%
CCOC(=O)c1cc(C)n(CC2CCC(C(=O)Nc3ccc(Cl)cc3)CC2)c1C (stereo unspecified),-8%,.,.,.,-5%,3%
Cc1nc2cc(NCc3ccccc3O)ccc2n1Cc1ccccc1,-2%,40µM*,-16%,2%,-21%,8%
CC(C)c1cccc(-c2ccc3c(c2)S(=O)(=O)c2cccc(C(=O)NCc4ccco4)c2C3=O)c1,.,.,.,-38%,?,45µM*
CCC(NC(=O)NCc1ccccc1)(C(F)(F)F)C(F)(F)F,-1%,14%,-3%,3%,35%,5%
COc1ccc(-c2nc3ccccn3c2Nc2ccccc2C)cc1,.,.,.,.,.,8%
NC[C@H]1O[C@H](O[C@H]2[C@H](O)[C@@H](O[C@H]3O[C@H](CO)[C@@H](O)[C@H](N)[C@H]3O)[C@H](N)C[C@@H]2N)[C@H](N)[C@@H](O)[C@@H]1O,.,.,.,8%,.,.
Cc1nnc(NC(=O)c2cc(-c3ccco3)nc3ccccc23)s1,.,.,.,-71%,?,-9%
Cc1c2cc(O)c(=O)cc-2oc2cc(O)c(O)cc12,14µM*,?,10µM*,0.79µM*,?,12%
CCOc1ccc(S(=O)(=O)NCCSCc2ccco2)cc1,-8%,-1%,-10%,6%,-7%,0%
c1cc2c3c(cccc3c1)NC1(CCCCCC1)N2,-11%,3.5µM*,20%,0%,-2%,-6%
O=c1ccc2ccc(O)c(O)c2o1,.,7.1µM*,i,13µM*,?,?
Cc1ccc(Cl)cc1NC(=O)c1cc2ccccc2cc1O,-16%,22µM*,i,11%,-15%,6%
Cc1ccc(-c2oc3ccccc3c(=O)c2O)cc1,2%,-22%,i,3%,-10%,-2%
CN=C1CC(C)(C)CC(=O)/C1=C(/O)CCCN1C(=O)c2ccccc2C1=O,0%,6%,-4%,1%,-6%,0%
